# Calls of active or inactive are those of the source. A call without a number means that no potency is given here. Unless noted, calls follow the shape of the dose curve; as a rule, active = well fitted curve in the direction sought with a large enough effect in the repeat runs; inconclusive = weak or mixed curves; inactive = no such curve, though single readings can be large; an effect the other way counts as inactive or inconclusive.
# How the values were obtained:
# [1] = qHTS assay to test for compound auto fluorescence at 535 nm (green) in HEK293 cells (AID 720680)
# [2] = qHTS assay to test for compound auto fluorescence at 460 nm (blue) in HEK293 cell free culture (AID 720681)
# Summary of the method: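 Test compounds were pinned into cell-free culture medium (DMEM with 10% FBS) and fluorescence was read directly at Ex/Em 405/460 nm. Signals were expressed as fluorescence equivalents of triamterene, with DMSO vehicle as control.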
# [3] = qHTS assay to test for compound auto fluorescence at 535 nm (green) in HEK293 cell free culture (AID 720682)
# Summary of the method: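 Fluorescein serves as the green reference fluorophore; each compound's intrinsic emission at 535 nm (excitation 485 nm) is reported as an equivalent amount of that dye, measured in serum-containing DMEM without cells.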
# [4] = qHTS assay to test for compound auto fluorescence at 590 nm (red) in HEK293 cell free culture (AID 720683)
# Summary of the method: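 Tox21 10K library compounds were pinned into cell-free DMEM with 10% FBS and fluorescence was read at excitation 540 nm. Activity is expressed as Rose Bengal sodium equivalency.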
# [5] = qHTS assay to test for compound auto fluorescence at 590 nm (red) in HepG2 cell free culture (AID 720684)
# Summary of the method: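 Red fluorescence (540 nm excitation, 590 nm emission) was measured after compound transfer into cell-free MEM supplemented with 10% FBS. Values are equivalencies against Rose Bengal sodium.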
# [6] = qHTS assay to test for compound auto fluorescence at 460 nm (blue) in HepG2 cell free culture (AID 720685)
# Summary of the method: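 Compound (23 nL) or DMSO pinned into cell-free MEM with 10% FBS; blue fluorescence read at 405/460 nm excitation/emission, expressed as auto-fluorescence equivalency to triamterene.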
# [7] = qHTS assay to test for compound auto fluorescence at 535 nm (green) in HepG2 cell free culture (AID 720686)
# [8] = qHTS assay to test for compound auto fluorescence at 460 nm (blue) in HepG2 cells (AID 720687)
# Summary of the method: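 Cells (2,000/well in MEM with 10% FBS) attached overnight at 37 C, then were exposed to compound or DMSO for 1 hr at 37 C, 5% CO2. Fluorescence read at Ex/Em 405/460 nm, expressed as triamterene-equivalent signal.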
# [9] = biological target: Glucocorticoid receptor (Homo sapiens) (UniProt P04150); assay: qHTS assay to identify small molecule agonists of the glucocorticoid receptor (GR) signaling pathway (AID 720691; active = well fitted activation curve with a large enough effect in the signal ratio in the repeat runs, not every such curve was filed as active; inconclusive = weak or mixed curves, or effect the other way; inactive = no such curve, though single readings can be large or run the other way; the % refers to the signal ratio; also: potency is read from the fitted curve at half-maximal effect); details: GR-bla HeLa, beta-lactamase reporter ratio, 18 h; activation: at 62.4 µM (top of the series)
# Sequence of Glucocorticoid receptor (Homo sapiens) (P04150 whole entry, looked up): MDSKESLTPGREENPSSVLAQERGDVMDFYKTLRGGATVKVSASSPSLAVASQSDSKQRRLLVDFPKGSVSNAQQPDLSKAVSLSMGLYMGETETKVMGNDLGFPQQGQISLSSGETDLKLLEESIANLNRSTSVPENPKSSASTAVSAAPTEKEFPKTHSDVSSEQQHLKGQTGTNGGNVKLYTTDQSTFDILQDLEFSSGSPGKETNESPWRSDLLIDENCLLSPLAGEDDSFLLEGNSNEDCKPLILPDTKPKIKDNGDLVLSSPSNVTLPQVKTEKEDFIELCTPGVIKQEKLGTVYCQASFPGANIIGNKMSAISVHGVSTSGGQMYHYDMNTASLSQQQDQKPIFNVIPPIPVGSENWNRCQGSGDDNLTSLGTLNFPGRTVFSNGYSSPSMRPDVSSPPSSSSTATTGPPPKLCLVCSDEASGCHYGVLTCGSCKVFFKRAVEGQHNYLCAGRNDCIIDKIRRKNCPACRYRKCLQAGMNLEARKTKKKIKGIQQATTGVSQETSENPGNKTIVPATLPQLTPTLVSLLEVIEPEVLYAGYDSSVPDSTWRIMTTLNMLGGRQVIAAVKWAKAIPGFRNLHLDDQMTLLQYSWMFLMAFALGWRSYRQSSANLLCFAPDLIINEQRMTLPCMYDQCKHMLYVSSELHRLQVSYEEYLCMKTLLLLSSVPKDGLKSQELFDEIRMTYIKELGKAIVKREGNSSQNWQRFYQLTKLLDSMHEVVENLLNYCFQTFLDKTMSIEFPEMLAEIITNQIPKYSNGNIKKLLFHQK
# Summary of the method: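 qHTS in GR-bla HeLa cells: 4 h settling at 37 C/5% CO2, 18 h compound incubation at 37 C, 2 h LiveBLAzer B/G FRET substrate at room temperature, fluorescence intensity measured.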
# [10] = qHTS assay to identify small molecule antagonists of the glucocorticoid receptor (GR) signaling pathway - cell viability counter screen (AID 720693); also: nearly all actives have a fitted effect of over 55% in size
# [11] = qHTS assay for identifying genotoxic compounds that show differential cytotoxicity against isogenic chicken DT40 cell lines with known DNA damage response pathways - wild type cell line (AID 743012); also: nearly all actives have a fitted effect of over 60% in size; also: potency is read from the fitted curve at half-maximal effect
# Summary of the method: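 First, wild type DT40 cells were plated at 300 per well and equilibrated about 0.5 h at 37 C/5% CO2. Next, compounds in DMSO were added and exposure lasted 40 h. Finally, CellTiter-Glo was added for 30 min at room temperature and luminescence recorded.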
# [12] = qHTS assay for identifying genotoxic compounds that show differential cytotoxicity against isogenic chicken DT40 cell lines with known DNA damage response pathways - Rev3 mutant cell line (AID 743014); also: nearly all actives have a fitted effect of over 55% in size; also: potency is read from the fitted curve at half-maximal effect
# [13] = qHTS assay to identify small molecule antagonists of the androgen receptor (AR) signaling pathway - cell viability counter screen (AID 743033; also: nearly all actives have a fitted effect of over 45% in size)
# [14] = qHTS assay to identify small molecule antagonists of the androgen receptor (AR) signaling pathway using the MDA cell line - cell viability counter screen (AID 743041; also: nearly all actives have a fitted effect of over 45% in size; also: potency is read from the fitted curve at half-maximal effect)
# Summary of the method: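 MDA-kb2 AR-luc human breast carcinoma cells (MMTV-luciferase, AR/GR responsive) were treated with compounds plus R1881 agonist for 16 h at 37 °C. Viability was read as CellTiter-Fluor fluorescence in the same wells as the reporter assay.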
# [15] = qHTS assay for identifying genotoxic compounds that show differential cytotoxicity against isogenic chicken DT40 cell lines with known DNA damage response pathways - Rad54/Ku70 mutant cell line (AID 743015); also: nearly all actives have a fitted effect of over 60% in size; also: potency is read from the fitted curve at half-maximal effect
# [16] = biological target: Androgen receptor (Homo sapiens) (UniProt P10275); assay: qHTS assay to identify small molecule antagonists of the androgen receptor (AR) signaling pathway using the MDA cell line (AID 743042; also: nearly all actives have a fitted effect of over 55% in size; also: potency is read from the fitted curve at half-maximal effect)
# Sequence of Androgen receptor (Homo sapiens) (P10275 whole entry, looked up): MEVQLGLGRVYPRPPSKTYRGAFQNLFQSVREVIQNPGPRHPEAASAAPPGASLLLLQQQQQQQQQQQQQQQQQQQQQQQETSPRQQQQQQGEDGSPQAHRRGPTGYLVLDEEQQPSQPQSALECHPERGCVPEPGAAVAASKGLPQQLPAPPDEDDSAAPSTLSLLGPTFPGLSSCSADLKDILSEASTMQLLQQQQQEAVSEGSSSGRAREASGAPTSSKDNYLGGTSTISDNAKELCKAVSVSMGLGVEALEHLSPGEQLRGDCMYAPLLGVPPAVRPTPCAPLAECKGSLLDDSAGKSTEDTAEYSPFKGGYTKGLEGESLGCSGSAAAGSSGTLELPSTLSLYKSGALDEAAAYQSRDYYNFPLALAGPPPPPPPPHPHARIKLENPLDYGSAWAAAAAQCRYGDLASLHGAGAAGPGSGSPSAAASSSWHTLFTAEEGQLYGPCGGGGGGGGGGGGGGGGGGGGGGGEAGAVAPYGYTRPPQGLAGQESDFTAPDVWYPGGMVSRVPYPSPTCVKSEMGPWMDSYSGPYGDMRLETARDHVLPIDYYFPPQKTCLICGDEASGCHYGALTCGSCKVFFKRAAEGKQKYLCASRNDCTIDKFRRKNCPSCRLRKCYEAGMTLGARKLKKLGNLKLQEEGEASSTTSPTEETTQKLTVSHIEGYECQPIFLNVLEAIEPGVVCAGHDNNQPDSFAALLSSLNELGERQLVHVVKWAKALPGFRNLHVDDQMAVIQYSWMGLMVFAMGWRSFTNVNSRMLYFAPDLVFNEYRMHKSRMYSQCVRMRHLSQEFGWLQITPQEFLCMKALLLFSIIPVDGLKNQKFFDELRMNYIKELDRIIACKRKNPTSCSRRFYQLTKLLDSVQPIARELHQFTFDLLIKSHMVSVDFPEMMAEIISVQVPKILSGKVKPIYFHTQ
# Summary of the method: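 MDA-kb2 cells (human breast carcinoma, stably carrying an MMTV-luciferase reporter responsive to AR and GR) were plated at 3,000 cells/well and preincubated 5 hr at 37C, then given compound plus R1881 agonist for 16 h. ONE-Glo luminescence was read.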
# [17] = biological target: Androgen receptor (Homo sapiens) (UniProt P10275); assay: qHTS assay to identify small molecule agonists of the androgen receptor (AR) signaling pathway using the MDA cell line (AID 743040; also: nearly all actives have a fitted effect of over 20% in size; also: potency is read from the fitted curve at half-maximal effect)
# Summary of the method: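 MDA-kb2 breast carcinoma cells stably carrying an MMTV-driven luciferase reporter (AR- and GR-responsive) were seeded and held 5 h at 37C, 0% CO2, then exposed to compounds in DMSO for 16 h. Luminescence was read 30 min after ONE-Glo addition.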
# [18] = biological target: Androgen receptor (Homo sapiens) (UniProt P10275); assay: qHTS assay to identify small molecule antagonists of the androgen receptor (AR) signaling pathway (AID 743035; active = well fitted inhibition curve with a large enough effect in the signal ratio in the repeat runs, not every such curve was filed as active; inconclusive = weak or mixed curves, or effect the other way; inactive = no such curve, though single readings can be large or run the other way; the % refers to the signal ratio; also: potency is read from the fitted curve at half-maximal effect)
# Summary of the method: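 Beta-lactamase FRET read (2 h RT incubation with LiveBLAzer B/G) following 16 h of compound plus R1881 treatment of AR-UAS-bla HEK293 cells, which had been pre-incubated 4 h at 37C.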
SMILES,Potency [1],Potency [2],Potency [3],Potency [4],Potency [5],outcome [6],Potency [7],outcome [8],Potency [9],Potency [10],Potency [11],Potency [12],Potency [13],Potency [14],Potency [15],Potency [16],Potency [17],Potency [18]
COc1ccc(/C=C/C(=O)OCCC(C)C)cc1,inactive,inactive,inactive,inactive,inactive,inactive,inactive,inactive,inactive,inactive,inactive,inactive,inactive,inactive,–,–,–,–
COc1ccc(CC2c3cc(OC)c(OC)cc3CC[N+]2(C)CCC(=O)OCCCCCOC(=O)CC[N+]2(C)CCc3cc(OC)c(OC)cc3C2Cc2ccc(OC)c(OC)c2)cc1OC (stereo not drawn),inactive,inactive,inactive,inactive,inactive,inactive,inactive,inactive,1.29 µM [inconclusive] (active),inactive,inactive,–,inactive,inactive,inactive,–,–,–
C[N@+]12CCCC[C@@H]1CCC(=C(c1cccs1)c1cccs1)C2,inactive,inactive,inactive,inactive,inactive,inactive,inactive,inactive,inactive,inactive,5.96 µM (active),10.6 µM (active),inactive,26.6 µM (active),8.41 µM (active),18.8 µM (active),–,–
C[C@]12C=CC(=O)N[C@@H]1CC[C@@H]1[C@@H]2CC[C@]2(C)[C@@H](C(=O)Nc3cc(C(F)(F)F)ccc3C(F)(F)F)CC[C@@H]12,inactive,inactive,inactive,inactive,inactive,inactive,inactive,inactive,26.8 µM (active),inactive,4.22 µM (active),–,inactive,–,2.66 µM (active),–,–,–
OCCO[C@@H]1[C@@H](O)[C@H](O)[C@@H](CO)O[C@@H]1O,inactive,inactive,inactive,inactive,inactive,inactive,inactive,inactive,13.4 µM [inconclusive] (active),inactive,inactive,inactive,–,inactive,inactive,–,–,–
O=C1/C(=C\c2cccs2)CCC/C1=C\c1cccs1,inactive,inactive,inactive,inactive,inactive,inactive,inactive,inactive,inactive,inactive,23.7 µM (active),26.6 µM (active),–,inactive,29.8 µM (active),inactive,inactive,–
COc1cc2c(cc1OC)CC(=O)N(CCCN(C)C[C@H]1Cc3cc(OC)c(OC)cc31)CC2,inactive,inactive,inactive,inactive,inactive,inactive,inactive,inactive,inactive,inactive,–,–,inactive,inactive,9.44 µM (active),–,–,–
CNC(=O)[C@H](Cc1c[nH]c2ccccc12)NC(=O)[C@@H](CC(=O)NO)CC(C)C,inactive,inactive,inactive,inactive,inactive,inactive,inactive,inactive,15.1 µM (active),inactive,–,–,inactive,inactive,33.5 µM (active),–,–,–
CCCCCCCCCCCCCCCC(=O)OC[C@@H](O)[C@H]1OC[C@H](O)[C@H]1O,inactive,inactive,inactive,inactive,inactive,inactive,inactive,inactive,inactive,inactive,inactive,–,–,inactive,inactive,–,–,–
CC(C(=O)O)c1ccc(N2Cc3ccccc3C2=O)cc1 (stereo not drawn),inactive,inactive,inactive,inactive,inactive,inactive,inactive,inactive,inactive,inactive,inactive,–,inactive,inactive,inactive,–,–,–
Cc1cc(Nc2ccccc2C(=O)O)ccc1Cl,inactive,inactive,inactive,inactive,inactive,inactive,inactive,inactive,inactive,inactive,–,29.8 µM (active),inactive,inactive,–,inactive,inactive,–
C=Cc1c(C)c2cc3nc(cc4[nH]c(cc5nc(cc1[nH]2)C(C)=C5CCC(=O)OC)c(CCC(=O)O)c4C)[C@@]1(C)C3=CC=C(C(=O)OC)[C@H]1C(=O)OC,inactive,inactive,inactive,inactive,inactive,inactive,inactive,inactive,inactive,inactive,–,–,inactive,–,–,–,–,–
CCOC(=O)O[C@]1(C(=O)COC(=O)CC)CC[C@H]2[C@@H]3CCC4=CC(=O)C=C[C@]4(C)[C@H]3[C@@H](O)C[C@@]21C,inactive,inactive,inactive,inactive,inactive,inactive,inactive,inactive,0.0288 µM (active),inactive,inactive,–,–,inactive,–,inactive,0.0507 µM (active),2.04 µM (active)
O=C(OCc1ccccc1)c1cccnc1,inactive,inactive,inactive,inactive,inactive,inactive,inactive,inactive,inactive,inactive,–,–,–,inactive,6.68 µM (active),–,–,–
C=C1c2c(Cl)ccc(O)c2C(O)=C2C(=O)[C@]3(O)C(O)=C(C(N)=O)C(=O)[C@@H](N(C)C)[C@@H]3[C@@H](O)[C@H]12,inactive,inactive,inactive,inactive,inactive,inactive,inactive,inactive,inactive,inactive,–,inactive,inactive,inactive,–,inactive,inactive,–

# Reference: PubChem BioAssay (Tox21)
